Source: ChEMBL document CHEMBL3988442, “University of Dundee, Small-Polar-MMV Screening Library” (2021)
The campaign covered roughly 48,000 compounds. About 13,000 (27%) showed an effect of 50% or more. The list shows a part of the results.

System: Wolbachia pipientis
Assay: Anti-Wolbachia Cell-Based Screen
Type: functional
Design: scale not given: in the data most compounds retested in dose-response had high values
Details: 5 µM

Q: With `Cc1nc2c(C(=O)O)cccc2n1-c1ccc(C(=O)N2CCCC2)o1` as the molecule, how does the “Percent Effect” value read?
A: -15.07%

Q: `CNC(=O)CCc1cc(C2CCCN2S(C)(=O)=O)nc(C)n1` (stereo unspecified) was tested. Which “Percent Effect” value did it give?
A: 95.26%

Q: Which “Percent Effect” value does the source give for `O=C(c1cc[nH]n1)N(Cc1ccccc1)CC1CCC1` here?
A: -1.584%

Q: For `O=C(c1ccc2[nH]ccc2c1)N1CCCCC1c1nc[nH]n1` (stereo unspecified), which “Percent Effect” value is on record?
A: 5.747%

Q: With `CCc1ccc(C(=O)Nc2ccc(CC3CC(=O)NC3=O)cc2)cc1` (stereo unspecified) as the molecule, how does the “Percent Effect” value read?
A: -15.63%

Q: `CCN(CC)[C@@H]1CN(C(=O)c2ccc(C#N)cc2)[C@@H]2CCCO[C@H]12.O=C(O)C(F)(F)F` was tested. Which “Percent Effect” value did it give?
A: -2.681%

Q: How did the “Percent Effect” value turn out when `CCN1CCn2c(C)cnc2C12CCN(C(=O)COC)CC2.O=C(O)C(F)(F)F.O=C(O)C(F)(F)F` was run?
A: 77.99%

Q: For `CN(C)C(=O)[C@H]1C[C@@H]2CCN(C3CCOCC3)C[C@H]2O1`, which “Percent Effect” value is on record?
A: -14.13%

Q: How did the “Percent Effect” value turn out when `Cn1ncc(NC(=O)c2noc3c2CCCC3)c1C(=O)N1CCCCC1` was run?
A: 98.83%

Q: With `CN1CC(c2ccccc2)CC2(CCN(C(=O)c3ccccc3)CC2)C1` (stereo unspecified) as the molecule, how does the “Percent Effect” value read?
A: 1.137%

Q: `COc1ncccc1NC(=O)N1CCCC(CNC(=O)OC(C)(C)C)C1` (stereo unspecified) was tested. Which “Percent Effect” value did it give?
A: 1.374%

Q: For `CC(C)(N)c1cn(C2CCN(c3ncccc3Cl)CC2)nn1`, which “Percent Effect” value is on record?
A: -9.362%

Q: How did the “Percent Effect” value turn out when `O=C(O)C(F)(F)F.c1cc(CN2C[C@H](OCC3CCOCC3)[C@H]3COC[C@H]32)co1` was run?
A: 84.18%

Q: With `Cc1csc2nc3n(c(=O)c12)CCN(C(=O)c1ccncc1)CC3` as the molecule, how does the “Percent Effect” value read?
A: 0.2415%

Q: `CCc1cc(N[C@H]2CCC[C@H]2CO)n2nccc2n1` was tested. Which “Percent Effect” value did it give?
A: -20.55%

Q: `COC(=O)[C@@H]1Cc2ncn(C)c2CN1S(=O)(=O)c1cccs1` was tested. Which “Percent Effect” value did it give?
A: -9.442%

Q: `O=C(CN1CCNC1=O)NCc1ccc2sccc2c1` was tested. Which “Percent Effect” value did it give?
A: 117.7%

Q: How did the “Percent Effect” value turn out when `C=C(C)Cn1nnc(C2(NC(=O)c3ccccc3)CCCC2)n1` was run?
A: -0.5972%

Q: `CC(C)C(=O)Nc1cc(C(C)(C)C)nn1-c1ccccn1` was tested. Which “Percent Effect” value did it give?
A: 3.907%

Q: How did the “Percent Effect” value turn out when `COc1cc(C2C3=C(COC3=O)Nc3[nH]nc(C)c32)cc2c1OCO2` (stereo unspecified) was run?
A: -6.627%

Q: For `C[C@H]1C[C@H]2CN(C(=O)C3=CCCCC3)CC[C@H]2O1`, which “Percent Effect” value is on record?
A: -8.819%

Q: For `CN(Cc1ncnn1C)C1CCN(c2sccc2C#N)C1=O` (stereo unspecified), which “Percent Effect” value is on record?
A: 7.621%

Q: With `CCOCCN1CCN(Cc2nc(C3CC3)no2)CC1CC` (stereo unspecified) as the molecule, how does the “Percent Effect” value read?
A: -17.64%

Q: `O=C(CCNCc1cccc2c1OCCCO2)NC1CCCC1` was tested. Which “Percent Effect” value did it give?
A: -1.594%

Q: With `CCN(CC1CCOC1)C(=O)NCc1ccc(-n2cncn2)nc1` (stereo unspecified) as the molecule, how does the “Percent Effect” value read?
A: 19.04%

Q: Which “Percent Effect” value does the source give for `NCc1ccc(Oc2cccc(Cl)c2Cl)nc1` here?
A: 4.271%

Q: For `CCN(CC)CC(=O)N1CCN(CCCc2ccncc2)CC1`, which “Percent Effect” value is on record?
A: 2.413%

Q: How did the “Percent Effect” value turn out when `COc1ccc(CN2CCOC[C@H](OCC(=O)N(C)C)C2)cc1` was run?
A: -7.108%

Q: `CN(C)C(C(=O)N1CCC(N2CCSCC2)CC1)c1ccccc1F` (stereo unspecified) was tested. Which “Percent Effect” value did it give?
A: 11.01%

Q: Which “Percent Effect” value does the source give for `Cc1occc1C(=O)N1CC[C@@H](N2CCOCC2)[C@@H]1Cc1ccccc1` here?
A: 5.558%

Q: Which “Percent Effect” value does the source give for `Cc1ccc(C(=O)N2CCc3nc4c(C)csc4c(=O)n3CC2)cn1` here?
A: 130.6%

Q: How did the “Percent Effect” value turn out when `Cc1c[nH]nc1C1CCN(C(=O)C2CCOCC2)C1` (stereo unspecified) was run?
A: 146.2%

Q: With `O=C(CN1CCCC1CC(=O)c1ccccc1)NCc1ccccn1` (stereo unspecified) as the molecule, how does the “Percent Effect” value read?
A: 107.5%

Q: For `CC(CNC(=O)c1c[nH]nn1)Oc1ccccc1Br` (stereo unspecified), which “Percent Effect” value is on record?
A: -9.853%

Q: How did the “Percent Effect” value turn out when `O=C(NC1CC1)[C@H]1C[C@H]2OCC[C@H]2N(Cc2ccco2)C1` was run?
A: -4.068%

Q: `O=C(NCC1CCOC1)N1CCN(c2ncccn2)CC1` (stereo unspecified) was tested. Which “Percent Effect” value did it give?
A: 14.21%

Q: Which “Percent Effect” value does the source give for `O=c1[nH]c(-c2ccc(F)cc2)nc2c1CCNC2` here?
A: -26.62%

Q: For `CCN(CC)c1ccc(C(=O)N2C[C@@H]3CC[C@H](C2)N(CCOC)C3)cc1`, which “Percent Effect” value is on record?
A: 14.63%

Q: How did the “Percent Effect” value turn out when `CCc1nc(C)ncc1C(=O)N1CCCC(n2nc(C)nc2C)C1` (stereo unspecified) was run?
A: -5.056%

Q: `Cc1noc(C)c1NC(=O)CCn1cc(Br)ccc1=O` was tested. Which “Percent Effect” value did it give?
A: 5.297%

Q: Which “Percent Effect” value does the source give for `CNC(=O)C1Cn2ccnc2C2(CCN(C(=O)CC3CCCC3)CC2)O1.O=C(O)C(F)(F)F` (stereo unspecified) here?
A: -0.06928%

Q: How did the “Percent Effect” value turn out when `Cc1ccc2nc(CN3CCCCC3C(=O)N3CCOCC3)cn2c1` (stereo unspecified) was run?
A: 89.82%

Q: With `Cc1cc(C)n(CCN2CCN(C(=O)c3cc4ccccc4o3)CC2)n1` as the molecule, how does the “Percent Effect” value read?
A: 9.033%

Q: For `NC(=O)[C@@H]1Cc2ccccc2CN1S(=O)(=O)N1CCCCC1`, which “Percent Effect” value is on record?
A: 78.36%

Q: `COc1ccc(/C=C/CN2CCC3(CC2)CN(C)C(=O)O3)cc1` was tested. Which “Percent Effect” value did it give?
A: -13.05%

Q: Which “Percent Effect” value does the source give for `COc1ccccc1N1CCC(CNCc2c(C)nn(C)c2OC)C1` (stereo unspecified) here?
A: -29.19%

Q: `CCCc1cc(=O)n(CC(=O)NCCOC)c(-n2nc(C)cc2C)n1` was tested. Which “Percent Effect” value did it give?
A: 110%

Q: With `Cc1cc(C)c2nc(CN3CCC(N4CCOCC4)CC3)cc(O)c2c1` as the molecule, how does the “Percent Effect” value read?
A: -11.95%

Q: Which “Percent Effect” value does the source give for `Cc1nnc(N2CCC(CS(N)(=O)=O)CC2)c(C#N)c1C` here?
A: -8.566%

Q: `COc1ccc(-c2nonc2N)cc1` was tested. Which “Percent Effect” value did it give?
A: 116.2%

Q: For `CCc1nc2c(NCC3COc4ccccc4C3)ncnc2o1` (stereo unspecified), which “Percent Effect” value is on record?
A: -41.62%

Q: With `CN1C[C@H](COCC2CC2)[C@H]2CCN(Cc3ccco3)CC[C@H]2C1=O` as the molecule, how does the “Percent Effect” value read?
A: -20.01%

Q: For `CCNC(=O)NC[C@H]1Cn2c(-c3ccccc3)cnc2CO1`, which “Percent Effect” value is on record?
A: -18.82%

Q: `CC(=O)NCc1nccnc1C1CCN(C(=O)c2cc[nH]n2)CC1` was tested. Which “Percent Effect” value did it give?
A: 109%

Q: `COc1ccc(/C=C/CN2CCN(c3ncccc3C(N)=O)CC2)cc1` was tested. Which “Percent Effect” value did it give?
A: -5.557%

Q: For `COCc1csc(NC(=O)NCc2ncccc2C)n1`, which “Percent Effect” value is on record?
A: -7.53%

Q: `CC(C)(C)c1cc(=O)[nH]c(-c2ccccc2CN2CCCCCC2)n1` was tested. Which “Percent Effect” value did it give?
A: 107.3%

Q: `CCC(C)CN1CCC(n2cc(C3CCCCC3)nn2)CC1` (stereo unspecified) was tested. Which “Percent Effect” value did it give?
A: -12.86%

Q: For `Cc1oc(-c2ccco2)nc1CC(=O)N1CCC(C(O)C(F)(F)F)CC1` (stereo unspecified), which “Percent Effect” value is on record?
A: 3.492%

Q: Which “Percent Effect” value does the source give for `Cc1cc(-c2cnc(NC3CCCC3)nc2-c2ccco2)on1` here?
A: 111.9%

Q: `COc1cc(C)c(NC(=O)NCCn2cccc2)cc1OC` was tested. Which “Percent Effect” value did it give?
A: 2.296%

Q: Which “Percent Effect” value does the source give for `CNC(=O)C1CN(c2ncccn2)CCN1Cc1ccccc1` (stereo unspecified) here?
A: 91.24%

Q: For `CCN1C[C@@H]2CN(C(=O)NCc3ccccc3)CCC[C@]2(C(=O)O)C1.O=C(O)C(F)(F)F`, which “Percent Effect” value is on record?
A: -6.91%

Q: With `CC(=O)N1CCCN(C(=O)Cc2ccc3c(c2)OCO3)CC1` as the molecule, how does the “Percent Effect” value read?
A: 1.177%

Q: How did the “Percent Effect” value turn out when `O=C(NCCOCC(F)(F)F)c1ccc(-c2ccco2)[nH]c1=O` was run?
A: 3.056%

Q: Which “Percent Effect” value does the source give for `CN(CCCN1CCCC1)[C@@H]1c2ccccc2C2(CCNCC2)[C@H]1O` here?
A: 1.656%
